The source of these data is PubChem BioAssay.

Active and inactive are the calls of the source.

Assay [1] is described as follows: compound effects on lung adenocarcinoma cell viability – A549, calcein-AM fluorescence, 48 h, basal, profiling panel (AID 1162). Particulars: higher = more signal.
Assay [2] can be described thus: compound effects on differentiated 3T3-L1 adipocyte viability – cell-based, 3T3-L1 adipocytes, calcein-AM fluorescence, 48 h, basal, profiling panel (AID 1163). The settings on record: 3T3-L1 adipocytes viability, higher = more signal.
Assay [3] is described as follows: compound effects on hepatocellular carcinoma cell viability – HepG2, calcein-AM fluorescence, 48 h, basal, profiling panel (AID 1164). Particulars: higher = more signal.
Assay [4] is described as follows: compound effects on multiple myeloma cell viability – MM1S, calcein-AM fluorescence, 48 h, basal, profiling panel (AID 1165).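 Further: viability of MM1S multiple myeloma cells under basal unstimulated conditions.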 The settings on record: higher = more signal.
The nature of assay [5]: calcein-AM signal in unstimulated myeloma cells – cell-based, calcein-AM fluorescence, 48 h, PK04 Diversity Set, profiling panel (AID 1166).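 Further: cells grown under basal conditions without added stimulus.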 The settings on record: RPMI8226 myeloma viability, higher = more signal.
A short description of assay [6]: JC-1 mitochondrial signal, unstimulated HepG2 cells – cell-based, JC-1 fluorescence, 24 h, 100 nL compound, profiling panel (AID 1167). Particulars: HepG2 mitochondrial potential, higher = more signal.
Assay [7] in a line: JC-1 mitochondrial signal, unstimulated adipocytes – cell-based, JC-1 fluorescence, 3T3-L1 adipocytes, 24 h, 100 nL compound, profiling panel (AID 1168). The settings on record: JC-1 mitochondrial fluorescence, higher = more signal, called active from +8 up or from −8 down.
Assay [8] is described as follows: JC-1 mitochondrial signal, unstimulated myeloma cells – cell-based, JC-1 fluorescence, RPMI8226, 24 h, 100 nL compound, profiling panel (AID 1169). Particulars: JC-1 mitochondrial potential fluorescence, higher = more signal.
The nature of assay [9]: JC-1 mitochondrial signal, unstimulated MM1S myeloma – cell-based, JC-1 fluorescence, 24 h, 100 nL compound, profiling panel (AID 1170). The settings on record: MM1S mitochondrial potential, higher = more signal.
Assay [10] can be described thus: resazurin metabolic signal in A549 cells – cell-based, resazurin fluorescence, 24 h, PK04 Diversity Set, profiling panel (AID 1171). Particulars: A549 viability, higher = more signal, called active from +8 up or from −8 down. In general terms: The colour change of resazurin is a common sign of viable cells or microbes.
Further: test concentration not given here.

On to `COCCCN1C(=O)[C@@]2(c3ccc([N+](=O)[O-])cc3)CC(=O)N(C3CCCCC3)[C@@H]2c2ccc(CO)cc21`, for which the z-score in assay [1] was -0.794; in assay [2], -1.03; in [3], 0.14; in assay [4] it was 0.819; in [5], -1.23; in [6], -0.393. For the same compound, the z-score was 0.939 (inactive) in assay [7], -0.739 in [8], -0.847 in [9] and -1.18 (inactive) in [10].

Regarding `O=C1OCC=C[C@H]2OC34C=CCN(c5ccc6ccccc6c5)C(=O)[C@H]3N(CCCCCCO)C(=O)[C@@H]4[C@@H]12` (stereo not given in full), the z-score was 0.429 in assay [1]; -0.358 in assay [2]; 0.878 in assay [3]; 1.38 in assay [4]; -0.0053 in assay [5]; 0.631 in [6]. The z-score is 0.613 (inactive) in [7], -0.979 in [8], 0.469 in assay [9] and 0.61 (inactive) in assay [10].

Turning to `C=CCC(OC(C)=O)[C@@H]1[C@@H](N(Cc2ccc(-c3ccccc3)cc2)C(=O)Cc2ccc(F)cc2)c2cc(OCCCO)ccc2N1C(=O)c1ccc(-c2ccccc2)cc1` (stereo not given in full), the z-score in [1] is -0.861; in assay [2] it was 0.779; in [3], 1.87; in assay [4], 0.784; in assay [5], 1.16; in assay [6], 3.77. In addition, the z-score is 1.54 (inactive) in assay [7], -0.714 in [8], -0.725 in [9] and 1.67 (inactive) in assay [10].

For the compound `[N-]=[N+]=Nc1ccccc1C[C@@]1(C(=O)NCCN2CCOCC2)N=C(c2ccc(OCCCO)cc2)O[C@@H]1c1ccccc1`, the z-score is 0.189 in assay [1]; -0.455 in assay [2]; 0.357 in [3]; -0.511 in assay [4]; -0.905 in [5]; 2.55 in assay [6]. Further, the z-score in [7] is 0.248 (inactive); in [8], -0.293; in assay [9], -1.35; in [10] it was -0.524 (inactive).

For `COCCOC(=O)N1C(=O)[C@@]2(c3cc(C#CCCO)ccc31)[C@H](C(=O)N1CCN(c3ncccn3)CC1)[C@H]1C(=O)O[C@H](c3ccccc3)[C@H](c3ccccc3)N1[C@@H]2c1ccccc1OCCO`, the z-score in assay [1] is 0.703; in [2], 0.701; in assay [3], -0.51; in [4], 0.135; in [5], -0.192; in assay [6] it was 0.107. Further, the z-score in assay [7] was 0.675 (inactive); in assay [8] it was -0.324; in assay [9], -1.15; in assay [10] it was 1.79 (inactive).

As for `O=C1OCCC/C=C\[C@H]2OC34C=CCN(Cn5nnc6ccccc65)C(=O)[C@H]3N(CCO)C(=O)[C@@H]4C12` (stereo not given in full), the z-score in [1] is 0.499; in assay [2], 1.02; in [3] it was -0.822; in assay [4], 0.971; in assay [5], -0.117; in assay [6], 0.31. For the same compound, the z-score was 0.192 (inactive) in assay [7], 0.656 in assay [8], -0.345 in [9] and -0.66 (inactive) in assay [10].

In the case of `CC(C)(C)OC(=O)CC[C@]12N=C(c3ccc(OCCCO)cc3)O[C@H]1c1ccccc1N(CCS(=O)(=O)c1ccccc1)C2=O`, the z-score in assay [1] is 1.16; in assay [2], 0.308; in [3], 1.44; in assay [4] it was -1.52; in assay [5], -0.568; in [6], -0.784. Moreover, the z-score in assay [7] was 1.45 (inactive); in [8], -1.09; in assay [9], -0.719; in [10], -1.71 (inactive).

In the case of `C[C@@H]1ON(c2cccc(C(=O)OC(C)(C)C)c2)[C@H](c2ccc(Br)cc2)[C@H]1C(=O)N1C(=O)OC[C@H]1Cc1ccccc1`, the z-score in assay [1] was 0.407; in assay [2] it was -0.941; in [3], -0.0479; in [4], -0.357; in [5] it was -0.205; in [6] it was -0.344. The z-score was 0.375 (inactive) in assay [7], 0.0362 in assay [8], 1.88 in assay [9] and 0.319 (inactive) in assay [10].

As to `COc1ccc([Si](C)(C)[C@H]2[C@H](CCO)O[C@@]3(C(=O)N(Cc4ccc(N5C(=O)COc6ccccc65)cc4)c4ccccc43)[C@@H]2C)cc1`, the z-score is -0.525 in assay [1]; 0.0432 in assay [2]; -3.14 in assay [3]; -2.36 in assay [4]; -4.33 in [5]; -0.509 in assay [6]. Also, the z-score in assay [7] was 1.36 (inactive); in assay [8] it was -1.07; in assay [9], -2.12; in assay [10], -2.35 (inactive).

On to `CN1C(=O)C2C=CC(C(O)C3CCCCC3)N(Nc3ccc([N+](=O)[O-])cc3[N+](=O)[O-])C2C1=O` (stereo not given), for which the z-score in assay [1] was -0.798; in [2], -0.156; in assay [3], -0.905; in assay [4], -0.193; in [5] it was -0.849; in assay [6], -1.18. Further, the z-score was -0.299 (inactive) in [7], 0.464 in [8], 0.314 in [9] and 0.421 (inactive) in assay [10].

For the compound `COCCOC(=O)N1C(=O)[C@@]2(c3cc(C#CC4=CCCCC4)ccc31)[C@H](C(=O)Nc1nc3ccccc3s1)[C@H]1C(=O)O[C@H](c3ccccc3)[C@H](c3ccccc3)N1[C@@H]2c1ccc(OCCO)cc1`, the z-score is -0.104 in assay [1]; 0.747 in [2]; 0.185 in [3]; -0.953 in [4]; -0.856 in [5]; -2.95 in assay [6]. Besides, the z-score in assay [7] is 0.662 (inactive); in assay [8], -0.583; in [9], -1.12; in [10], -0.309 (inactive).

Take `[N-]=[N+]=NCc1ccccc1[C@@H]1OC(c2ccc(OCCCO)cc2)=N[C@]1(Cc1ccccc1N=[N+]=[N-])C(=O)N1CCOCC1`: the z-score is 0.328 in assay [1]; -0.259 in assay [2]; -0.761 in [3]; -1.48 in assay [4]; -2.62 in assay [5]; -0.516 in [6]. Moreover, the z-score was -1.06 (inactive) in assay [7], -1.02 in assay [8], -1.42 in assay [9] and -0.867 (inactive) in [10].

On to `CCOC(=O)C[C@H]1[C@H](OC(=O)c2cc3ccccc3oc2=O)[C@@H](NC(=O)C2CCCCC2)c2cc(OCCCO)ccc2N1C(=O)c1ccccc1`, for which the z-score in [1] was -0.11; in [2], 3.15; in assay [3] it was 0.914; in assay [4], 0.172; in assay [5], -0.594; in assay [6], 1.36. Besides, the z-score is -0.186 (inactive) in assay [7], -0.848 in [8], 0.739 in [9] and -0.713 (inactive) in [10].

With `C=C(CCCC)C(=O)CC[C@H](OC(C)=O)c1cccc(OCCO)c1`, the z-score is -0.0802 in [1]; 1.62 in [2]; -0.889 in [3]; -1.12 in [4]; -1.18 in assay [5]; -0.525 in assay [6]. Besides, the z-score in assay [7] was 0.906 (inactive); in assay [8], 0.139; in assay [9], -0.964; in [10] it was -0.252 (inactive).
